Compound activity (PubChem)
In the library only some 1.5% were active in any assay of this set; here they are far more common.
Polio RdRp inh: poliovirus RdRp elongation inhibitors, primary screen, biochemical, fluorescence polarization, total intensity; Genome polyprotein (Poliovirus type 1 (strain Mahoney)), P03300; hit rate 0.66% among 150,000; % elongation, % (compound at 16.7 µg/mL); AID 588519, 2011; poliovirus polymerase elongation; hits give low values; in the data active = % elongation below about 90%
MbtI inh: MbtI salicylate synthase inhibitors, primary screen, biochemical, fluorescence intensity | P9WFX0 | purified MbtI enzyme, fluorescence intensity read-out | inhibition, % (concentration not given with the values) | hit rate 0.89% among 100,000; in the data active = inhibition mostly above about 56%, no sharp cut-off; inactive = mostly below about 77%
Target sequence (P9WFX0 whole entry, looked up): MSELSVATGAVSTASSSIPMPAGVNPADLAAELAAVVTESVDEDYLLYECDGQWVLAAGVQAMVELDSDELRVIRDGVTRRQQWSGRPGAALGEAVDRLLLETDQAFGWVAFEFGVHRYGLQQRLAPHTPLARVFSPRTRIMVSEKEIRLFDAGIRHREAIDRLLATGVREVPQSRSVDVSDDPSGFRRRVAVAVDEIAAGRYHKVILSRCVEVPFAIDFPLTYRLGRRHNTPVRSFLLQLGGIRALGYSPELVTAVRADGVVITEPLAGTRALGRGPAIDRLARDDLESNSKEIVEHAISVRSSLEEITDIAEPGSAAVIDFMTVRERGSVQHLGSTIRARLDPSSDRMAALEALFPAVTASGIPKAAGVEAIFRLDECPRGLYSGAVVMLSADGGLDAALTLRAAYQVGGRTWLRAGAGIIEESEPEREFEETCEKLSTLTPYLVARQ
MenB inh: M. tuberculosis MenB inhibitors, primary screen, biochemical, absorbance; hit rate 0.43% among 100,000; MenB enzyme assay, absorbance read-out; inhibition, % (no concentration beside the values); AID 540299, 2011; in the data active = inhibition above about 21%, passing the limit was not always enough
Hits are given with their value; n = inactive; x = not tested or not shown.

SMILES	Polio RdRp inh	MbtI inh	MenB inh
S=c1[nH]n(Cc2ccccc2)c(=NCc2ccccc2)s1	n	65	x
CC(C)(C)NC(=O)/C=C/c1ccc(Cl)cc1	n	n	n
Cc1ccc(OC(=O)c2cc(-c3ccc4c(c3)OCCO4)on2)cc1C	n	x	x
COc1cccc(CNc2cccc3cccnc23)c1O	n	n	n
Cc1[nH][nH]c(=O)c1C(c1ccccc1)C(C#N)C#N (stereo unspecified)	x	n	x
Cc1cc(C(=O)Nc2nccs2)c(C)s1	n	n	n
COc1ccccc1C1=NN(C(=S)Nc2ccccc2)C(c2ccco2)C1 (stereo unspecified)	n	73	n
COc1ccccc1C(N)=S	n	n	n
C=CCN1C(=O)C2C(C(=O)NCc3ccccc3)C3C=CC2(O3)C1C(=O)NC(C)(C)C (stereo unspecified)	n	n	n
COc1ccc(-n2nc3c(N4CCCC(C(=O)NCc5ccc(C)cc5)C4)nnc(C)c3c2C)cc1 (stereo unspecified)	89	x	x
O=C(Cc1ccccc1)Nc1nc(-c2cccs2)cs1	n	n	n
CC1Cc2scc[n+]2-c2ccccc2N1C=O (stereo unspecified)	n	x	100
C[C@@H]1NCCc2cc(O)c(O)cc21	n	76	n
CCOC(=O)C1(C#N)C(=O)C(C#N)=C2CCCCC2C1c1ccccc1 (stereo unspecified)	x	n	x
NC(N)=N/N=C/c1ccc(O)c(Cl)c1	n	n	n
C#CCN1C(=O)C2C(C(=O)NC)C3C=CC2(O3)C1C(=O)NCc1ccc(OC)cc1 (stereo unspecified)	n	n	54
O=C1c2ccccc2C(=O)C2(O)OCCOC12O (stereo unspecified)	90	n	n
Cc1cc2cc(CNC(=O)CCC3CCCCC3)ccc2n1C	n	n	n
CCC(C)n1c(=O)[nH][nH]c1=S (stereo unspecified)	n	51	n
Cc1cc(OCC(O)CNC(C)(C)C)ccc1Cl (stereo unspecified)	n	n	n
COc1ccc(C(=O)NCc2nnc(SCc3nc4ccccc4c(=O)[nH]3)n2C)cc1	n	n	n
CN1/C(=C(/O)c2ccccc2)C(=O)c2ccccc2S1(=O)=O	n	n	n
O=C(O)CCC(C(=O)O)N1C(=O)/C(=C/C=C/c2ccco2)SC1=S (stereo unspecified)	89.0	n	n
CCCN(CCC)c1nc(N2CCCCC2)c2nc(N(CCC)CCC)nc(N3CCCCC3)c2n1	n	x	n
Cc1c(N=Cc2cc(Br)cc(Br)c2O)cccc1C(=O)O	88	n	n
SMILES	Polio RdRp inh	MbtI inh	MenB inh
CC1CCCC/C1=N\NS(C)(=O)=O (stereo unspecified)	n	n	n
COC(=O)c1c(-c2cccs2)csc1NC(=O)COc1ccc(C(C)(C)C)cc1	80	x	x
COCc1[nH]c(=S)[nH]c(=O)c1Cc1c(F)cccc1Cl	n	n	n
CCCCCCCc1c(COC)[nH]c(=S)[nH]c1=O	n	55	n
CC(C)(C)c1ccc(-c2nc(=S)[nH][nH]2)cc1	n	n	n
CNc1nc2ccccc2n1CCO	x	n	x
O=C(COc1cccc2cccnc12)c1ccccc1	n	n	n
N#Cc1oc2ccccc2c1NC(=O)CSc1nnc2n(-c3ccccc3)c(=O)c3ccccc3n12	n	n	n
O=C1c2ccccc2C(=O)N1Cn1ncc(Cl)c(Cl)c1=O	n	n	n
Cc1sc(NC(=O)C(C)Oc2ccc(Cl)cc2Cl)c(C(N)=O)c1C (stereo unspecified)	75	x	n
BrCCOC12CC3CC(CC(C3)C1)C2	n	n	x
O=C(CNC(=O)c1cccc(F)c1)OC1CCCCC1=O (stereo unspecified)	n	n	n
O=c1oc2ccc(NS(=O)(=O)c3ccc(F)cc3)cc2s1	n	n	n
O=c1c2ccccc2c2nc3c(=O)c4ccccc4c3nc12	n	n	n
NC(=O)N/N=C/c1cn(-c2ccccc2)nc1-c1ccccc1	n	n	n
CCS(=O)(=O)c1ccc2oc(=O)c(/C=C(\O)C(C)(C)C)nc2c1	n	n	55
COc1ccc(-c2nnc(SCC#N)n2C2CCCCC2)cc1OC	n	n	n
CCc1nc2ccccc2c(C(=O)OCC(=O)NCc2ccccc2)c1C	n	n	x
O=C1Nc2ccccc2-c2ccccc2N1	n	n	n
COC(=O)c1c(-c2cccs2)csc1NC(=O)COc1ccc(C)cc1	n	x	x
CCOc1ccccc1C(=S)N1CCOCC1	n	74	n
O=C(CC(NC(c1ccccc1)c1ccccc1)C(=O)O)c1ccc(Cl)cc1 (stereo unspecified)	n	x	72
CCOc1nc(NCc2ccco2)nc(N2CC3CC(C2)c2cccc(=O)n2C3)n1 (stereo unspecified)	n	n	39
CCN(Cc1ccccc1)C(c1ccccn1)c1nnnn1C1CCCCC1 (stereo unspecified)	n	n	34.3
CN1C(=C(C#N)C(=O)COc2ccc(C#N)cc2)N(C)c2ccccc21	n	n	n
SMILES	Polio RdRp inh	MbtI inh	MenB inh
CN(CC(=O)N1CCCC1=O)Cc1ccccc1	n	n	n
COc1ccc(N2CC(C(=O)Nc3ccccc3)CC2=O)cc1 (stereo unspecified)	n	x	n
Fc1cccc(Nc2nc(Cl)nc(Cl)n2)c1	n	n	48
CNc1ccccc1C(=O)OCC(=O)c1cccs1	n	n	n
O=C(CC1Sc2ncnn2C1=O)Nc1ccccc1 (stereo unspecified)	n	100.0	n
CN(C)c1cccc(C(=O)Oc2ccccc2Cl)c1	n	n	n
CCS(=O)(=O)c1ncc(Cl)c(C(=O)Nc2ccc(Cl)cc2)n1	n	63	n
COc1cccc2sc(Nc3ccc(F)cc3)nc12	n	n	n
CC1CC(C)CN(C(=O)C(C)Sc2nnc(N)s2)C1 (stereo unspecified)	x	n	n
CCc1ccccc1Nc1nc(-c2c(C)nc3sccn23)cs1	n	n	n
COCCN1C(=O)C=CC1=O	n	62	x
O=C(c1ccccc1O)N1CCOCC1	n	x	n
COc1ccc(Cl)cc1NC(=O)c1sc(=S)n(C)c1N	72	88	n
O=C(CSc1ccc2ccccc2c1)NCCc1ccc(O)c(O)c1	n	93	x
Cc1cc(OC(=O)/C=C/c2ccc(F)cc2)cc(=O)o1	84	n	n
CCn1c(SCC#N)nnc1-c1cccc(C)c1	n	n	n
Cc1cnc(C)c(N(C)C)n1	57	n	31
O=C(O)CCN1CCN(c2cccc(Cl)c2)CC1	n	n	n
O=C(CSc1nnc(-c2ccc(F)cc2)o1)N(Cc1nnc(-c2ccc(Cl)cc2)o1)C1CC1	n	n	n
C=CCc1cc(C=C2C(=O)NC(=O)NC2=O)cc(OC)c1OC	n	n	n
Cc1csc(Nc2ccc(Cl)cc2)n1	n	63	n
N#Cc1ccc(CSc2nnc(-c3cccs3)n2CC2CCCO2)cc1 (stereo unspecified)	n	n	n
COC(=O)c1ccc(OC(=O)CCn2ccc3ccccc32)cc1	n	n	n
CC1CCCC(C)N1Cn1nc(-c2ccccc2)n(-c2ccccc2)c1=S (stereo unspecified)	n	n	n
NC(=O)Cc1cn2ccccc2n1	n	n	n
O=c1c(Cl)c(Cl)cnn1-c1ccccc1	x	n	x
N=C(N)SCC(=O)Nc1ccccc1	n	n	23
Cc1sc2nc[nH]c(=O)c2c1C	n	87	n
CN(CC(=O)OC1CCOC1=O)S(=O)(=O)c1ccc(Cl)cc1 (stereo unspecified)	n	n	n
